Results: PubChem BioAssay (NCI)
Compounds without any hit were thinned out: in the full panel of roughly 79,000, 15% have a hit. Activity calls are given as the source filed them. Rule as the data show it: active = growth inhibition above about 70%; inactive = the rest.

Legend:
[1] = NCI Yeast Anticancer Drug Screen. Data for the rad52 strain (AID 147);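 also: 0% = growth of vehicle-treated control cultures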; settings: S. cerevisiae rad52 mutant growth inhibition, stronger effect = higher value
How it was run: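 Screen used a yeast mutant impaired in DNA repair. After compound exposure, growth was measured. Values reflect inhibition compared with vehicle-treated cells.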

[2] = NCI Yeast Anticancer Drug Screen. Data for the wt1 strain (AID 149);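 also: 0% = growth of vehicle-treated wt1 cultures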; settings: S. cerevisiae wt1 strain (SPY 50644) growth inhibition, stronger effect = higher value
How it was run: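 wt1 strain grown with compound or vehicle; inhibition taken from the growth difference.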

[3] = NCI Yeast Anticancer Drug Screen. Data for the rad50EPP+ strain (AID 151);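 also: 0% = growth of vehicle-treated control cultures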; settings: S. cerevisiae rad50 mutant strain, stronger effect = higher value
How it was run: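 Exposing the rad50EPP+ strain to each compound, growth was compared with vehicle-only cultures to give inhibition.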

[4] = NCI Yeast Anticancer Drug Screen. Data for the mgt1 strain (AID 153); settings: S. cerevisiae mgt1 mutant growth inhibition, stronger effect = higher value
How it was run: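 Genetically defined yeast (mgt1) treated with compound; inhibition of growth expressed against vehicle-treated controls.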

[5] = NCI Yeast Anticancer Drug Screen. Data for the rad50 strain (AID 155);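 also: 0% = growth of vehicle-only cultures of the same strain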; settings: S. cerevisiae rad50 strain growth inhibition, stronger effect = higher value
How it was run: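 DNA repair mutant yeast, compound exposure, growth read-out; inhibition is taken relative to vehicle.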

[6] = NCI Yeast Anticancer Drug Screen. Data for the mec2-1 strain (AID 157); settings: S. cerevisiae mec2-1 strain, stronger effect = higher value
How it was run: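 Readout is yeast growth inhibition, normalised to vehicle-treated controls, in the mec2-1 strain exposed to compound.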

[7] = NCI Yeast Anticancer Drug Screen. Data for the rad14 strain (AID 159);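 also: 0% = growth of vehicle-treated control cultures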; settings: S. cerevisiae rad14 strain growth inhibition, stronger effect = higher value
How it was run: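 DNA repair-defective yeast, compound-exposed; % growth inhibition derived by comparison with vehicle-treated controls.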

[8] = NCI Yeast Anticancer Drug Screen. Data for the sgs1 mgt1 strain (AID 161);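 also: 0% = growth of cultures given vehicle only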; settings: S. cerevisiae sgs1 mgt1 strain, stronger effect = higher value
How it was run: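 This yeast growth screen uses a strain with defined DNA-repair lesions; compound-treated growth is compared with vehicle-treated growth.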

[9] = NCI Yeast Anticancer Drug Screen. Data for the cln2 rad14 strain (AID 165);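 also: 0% = growth equal to vehicle treated cultures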; settings: S. cerevisiae cln2 rad14 strain, stronger effect = higher value
How it was run: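 Relative to vehicle controls, growth inhibition of compound-treated cln2 rad14 yeast was recorded.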

[10] = NCI Yeast Anticancer Drug Screen. Data for the bub3 strain (AID 167); settings: S. cerevisiae bub3 mutant strain, stronger effect = higher value
How it was run: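 In this screen, a yeast mutant lacking normal mitotic checkpoint function is challenged with compound. Relative growth versus vehicle gives the inhibition value.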

[11] = NCI Yeast Anticancer Drug Screen. Data for the wt2 strain (AID 169);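 also: 0% = growth of vehicle-treated yeast cultures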; settings: S. cerevisiae wt2 strain growth inhibition, stronger effect = higher value
How it was run: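 Values express reduction in yeast growth under compound treatment, referenced to vehicle-treated cells.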

[12] = NCI Yeast Anticancer Drug Screen. Data for the mlh1 strain (AID 171);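 also: 0% = growth of vehicle-treated control cultures of the same strain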; settings: S. cerevisiae mlh1 strain growth inhibition, stronger effect = higher value
How it was run: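 Steps: expose the defined-mutant yeast strain to compound; expose a parallel culture to vehicle; measure growth; express compound effect as inhibition relative to the vehicle culture.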

[13] = NCI Yeast Anticancer Drug Screen. Data for the sgs1 strain (AID 173);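 also: 0% = growth of vehicle-only control cultures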; settings: S. cerevisiae sgs1 mutant, stronger effect = higher value
How it was run: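 Treat defined-mutant yeast with compound; measure growth; calculate inhibition relative to vehicle-treated cells.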

[14] = NCI Yeast Anticancer Drug Screen. Data for the mlh1 rad18 strain (AID 175); settings: S. cerevisiae mlh1 rad18 strain growth inhibition, stronger effect = higher value
How it was run: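 Test agents were incubated with a yeast strain of defined genotype (DNA damage repair defect). Inhibition of growth was derived by comparison with vehicle-exposed cultures.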

[15] = NCI Yeast Anticancer Drug Screen. Data for the rad18 strain (AID 177); settings: S. cerevisiae rad18 mutant growth inhibition, stronger effect = higher value
How it was run: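 A genetically defined yeast mutant impaired in DNA damage repair was treated with test compounds, then its growth was measured against cultures receiving vehicle alone.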

[16] = at 5.0 µM (retest, dose inferred, filed as 0.5)
[17] = at 50.0 µM (retest, dose inferred, filed as 5.0)

Measured: growth inhibition

COC1=CC(=O)C2C(C1=O)C(c1ccc(Cl)cc1)[C@@H]2C (stereo partly specified)
inactive: [1]; at 1.2 µM 12% | [1]; at 3.7 µM 25% | [2]; at 1.2 µM 11% | [2]; at 3.7 µM 23% | [3]; at 1.2 µM 29% | [3]; at 3.7 µM 64% | [4]; at 1.2 µM 21% | [4]; at 3.7 µM 30% | [5]; at 1.2 µM 2% | [5]; at 3.7 µM 12% | [5]; [16] 4% | [6]; at 1.2 µM 34% | [6]; at 3.7 µM 49% | [6]; [16] -12% | [7]; at 1.2 µM -3% | [7]; at 3.7 µM 12% | [8]; [16] -10% | [9]; [16] 30% | [10]; at 1.2 µM 24% | [10]; at 3.7 µM 53% | [10]; [16] 41% | [11]; at 1.2 µM 6% | [11]; at 3.7 µM 22% | [12]; at 1.2 µM 20% | [12]; at 3.7 µM 39% | [13]; at 1.2 µM 33% | [13]; at 3.7 µM 48% | [14]; [16] 23% | [15]; at 1.2 µM 14% | [15]; at 3.7 µM 29%
active: [1]; at 11.0 µM 98% | [1]; at 33.0 µM 99% | [1]; at 100.0 µM 99% | [2]; at 11.0 µM 99% | [2]; at 33.0 µM 99% | [2]; at 100.0 µM 99% | [3]; at 11.0 µM 98% | [3]; at 33.0 µM 98% | [3]; at 100.0 µM 98% | [4]; at 11.0 µM 99% | [4]; at 33.0 µM 99% | [4]; at 100.0 µM 99% | [5]; at 11.0 µM 98% | [5]; at 33.0 µM 98% | [5]; [17] 98% | [5]; at 50.0 µM 90.5% | [5]; at 100.0 µM 98% | [6]; at 11.0 µM 99% | [6]; at 33.0 µM 98% | [6]; [17] 99% | [6]; at 50.0 µM 93.8% | [6]; at 100.0 µM 99% | [7]; at 11.0 µM 98% | [7]; at 33.0 µM 99% | [7]; at 100.0 µM 99% | [8]; [17] 98% | [8]; at 50.0 µM 92% | [9]; [17] 98% | [9]; at 50.0 µM 90.5% | [10]; at 11.0 µM 99% | [10]; at 33.0 µM 99% | [10]; [17] 99% | [10]; at 50.0 µM 90.8% | [10]; at 100.0 µM 99% | [11]; at 11.0 µM 94% | [11]; at 33.0 µM 98% | [11]; at 100.0 µM 99% | [12]; at 11.0 µM 98% | [12]; at 33.0 µM 99% | [12]; at 100.0 µM 99% | [13]; at 11.0 µM 99% | [13]; at 33.0 µM 99% | [13]; at 100.0 µM 98% | [14]; [17] 98% | [14]; at 50.0 µM 90.5% | [15]; at 11.0 µM 97% | [15]; at 33.0 µM 99% | [15]; at 100.0 µM 99%

CCCc1cc(C(=O)OCC)cc(CCC)c1O
inactive: [1]; at 1.2 µM -2% | [1]; at 3.7 µM -8% | [1]; at 11.0 µM -9% | [1]; at 33.0 µM -11% | [2]; at 1.2 µM -1% | [2]; at 3.7 µM -5% | [2]; at 11.0 µM -9% | [2]; at 33.0 µM -13% | [3]; at 1.2 µM -2% | [3]; at 3.7 µM 3% | [3]; at 11.0 µM 14% | [3]; at 33.0 µM 21% | [3]; at 100.0 µM 25% | [4]; at 1.2 µM -3% | [4]; at 3.7 µM -4% | [4]; at 11.0 µM -9% | [4]; at 33.0 µM -12% | [5]; at 1.2 µM -8% | [5]; at 3.7 µM -49% | [5]; [16] 5% | [5]; at 11.0 µM 16% | [5]; at 33.0 µM 0% | [5]; [17] 3% | [6]; at 1.2 µM -4% | [6]; at 3.7 µM -5% | [6]; [16] -47% | [6]; at 11.0 µM -13% | [6]; at 33.0 µM -12% | [6]; [17] 8% | [7]; at 1.2 µM -1% | [7]; at 3.7 µM -2% | [7]; at 11.0 µM -11% | [7]; at 33.0 µM -8% | [8]; [16] 1% | [8]; [17] 27% | [9]; [16] 2% | [9]; [17] -29% | [10]; at 1.2 µM 0% | [10]; at 3.7 µM 10% | [10]; [16] 31% | [10]; at 11.0 µM 39% | [10]; at 33.0 µM 63% | [11]; at 1.2 µM -1% | [11]; at 3.7 µM 4% | [11]; at 11.0 µM -7% | [11]; at 33.0 µM -3% | [12]; at 1.2 µM -4% | [12]; at 3.7 µM -4% | [12]; at 11.0 µM -8% | [12]; at 33.0 µM -8% | [13]; at 1.2 µM -2% | [13]; at 3.7 µM -2% | [13]; at 11.0 µM -3% | [13]; at 33.0 µM 18% | [14]; [16] 2% | [14]; [17] 7% | [15]; at 1.2 µM -6% | [15]; at 3.7 µM 0% | [15]; at 11.0 µM -5% | [15]; at 33.0 µM -1%
active: [1]; at 100.0 µM 97% | [2]; at 100.0 µM 93% | [4]; at 100.0 µM 97% | [5]; at 50.0 µM 93.1% | [5]; at 100.0 µM 98% | [6]; at 50.0 µM 96.1% | [6]; at 100.0 µM 95% | [7]; at 100.0 µM 96% | [8]; at 50.0 µM 79.3% | [9]; at 50.0 µM 93.8% | [10]; [17] 77% | [10]; at 50.0 µM 96.7% | [10]; at 100.0 µM 97% | [11]; at 100.0 µM 94% | [12]; at 100.0 µM 98% | [13]; at 100.0 µM 95% | [14]; at 50.0 µM 93.5% | [15]; at 100.0 µM 98%
